Source: PubChem BioAssay AID743279 (National Center for Advancing Translational Sciences (NCATS), 2014)
Among all 360,000 compounds or so, about 17,000 (4.7%) were called active. Another 5% or so got no clear call; they are omitted. No stated cut-off is given here; in the data, active means activity change below about -50%; inconclusive means mostly about -30% to -49%; inactive means weaker than that. The entries come from a sample that favours actives as a whole. Where a SMILES comes first, the peptide text is derived from it. The star is where a group is joined. Bz = O=C(c1ccccc1)*

assay: qHTS for Inhibitors of Inflammasome Signaling: IL-1-beta AlphaLISA Primary Screen; conditions: THP-1 LPS/ATP IL-1B secretion, 16 h; at 57.5 µM, stronger effect = lower value
Outline: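 Secreted IL-1B measured by AlphaLISA bead assay after 16 h compound exposure of THP-1 cells; compounds (final up to 57.5 uM) added 1 h before LPS (250 ng/mL) and ATP (1.25 mM) stimulation; lower signal means less secretion.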
On the % scale 0 is the no-effect control and ±100 the full control effect.

Row | Structure (SMILES) | activity change
1 | Clc1ccc(-n2nnnc2-c2cnc(-c3ccccn3)nc2-c2cccs2)cc1 | -21.9% (inactive)
2 | CC1CCN(C(=S)c2cccc(O)c2)CC1 | 10.7% (inactive)
3 | CC(NCc1ccccc1OC1CCCC1)c1ccccc1 (stereo not given) | -82.2% (active)
4 | Cc1ccc(S(=O)(=O)N2CCCCC2)cc1NC(=O)CCNC(=O)c1ccccc1Cl | 10.9% (inactive)
5 | Cc1cccc(S(=O)(=O)N(C)C[C@@H]2OCc3cnnn3CCCC(=O)N([C@H](C)CO)C[C@@H]2C)c1 | -0.819% (inactive)
6 | O=C(c1ccccc1)N1CCN(c2cc(-c3ccccc3)nc3cc(-c4cccc(Cl)c4)nn23)CC1 | 15.2% (inactive)
7 | O=C(NC1CC1)C(Cc1ccccc1)NS(=O)(=O)c1ccccc1F (stereo not given) | 20.4% (inactive)
8 | CCOc1ccc(-n2c(N)c(C(=O)NCC3CCCO3)sc2=S)cc1 (stereo not given) | -28.6% (inactive)
9 | COc1cc(/C=C(/NC(=O)c2ccc(Cl)cc2Cl)C(=O)O)cc(OC)c1OC | 2.22% (inactive)
10 | CC(C)c1cc(C(=O)O)n[nH]1 | -10.8% (inactive)
11 | COCCCNCC(=O)Nc1sc(C)c(C)c1C(=O)OC | 0.516% (inactive)
12 | Cc1cccc(N2CCN(c3ccc(NC(=O)/C=C\C(=O)O)cc3)CC2)c1 | -21.2% (inactive)
13 | CCOCCCNC(=O)C1(O)c2cc(Br)ccc2NC(=O)N1c1ccc(C)c(C)c1 (stereo not given) | 29.6% (inactive)
14 | CC(=O)c1cc(CN2CCC(C(=O)Nc3cccc(-c4cscn4)c3)CC2)cs1 | inactive
15 | O=C(NC(Cc1ccccc1)C(=O)N1CCCC1C(=O)O)c1ccccc1 (stereo not drawn) (Bz-Phe-Pro-OH; configuration not given here) | 6.95% (inactive)
16 | Cc1nc2sc3c(c2c(=O)n1NC(=O)CCl)CCCC3 | -80.7% (active)
17 | Cc1ccc(N2CCN(C(=O)c3cccs3)CC2)c(C)c1 | -56% (active)
18 | O=C(NNc1cc(Cl)ccc1Cl)c1cccnc1Cl | -6.39% (inactive)
19 | O=C1CCC(=O)N(O)CCCCCNC(=O)CCC(=O)N(O)CCCCCNC(=O)CCC(=O)N(O)CCCCCN1 | 38.7% (inactive)
20 | O=C(CCNC(=O)c1ccccc1Cl)NCc1ccco1 | 2.08% (inactive)
21 | COc1ccc(/C=N/NC(=O)CNC(=O)c2ccc(S(=O)(=O)N3CCCC3)cc2)c(OC)c1 | 16.6% (inactive)
22 | CC1Cc2nc(SCC(=O)Nc3ccccc3F)n(C)c(=O)c2S1 (stereo not given) | 11.4% (inactive)
23 | Cc1cc([N+](=O)[O-])c(=O)[nH]c1C | 26.9% (inactive)

Row | Structure (SMILES) | activity change
24 | COCCNC(=S)N1CCN(C)CC1 | 26.6% (inactive)
25 | CCN(CC)CCCNC(=O)CCn1nc(-c2ccc(Cl)cc2)ccc1=O | 0.889% (inactive)
26 | C[C@@H]1CN([C@H](C)CO)C(=O)c2cc(-c3ccc(F)cc3)cnc2O[C@H]1CN(C)C(=O)c1ccc(F)cc1 | -10.1% (inactive)
27 | Cc1ccc(-c2nc(C)sc2CC(=O)OCC(=O)Nc2c(F)cccc2F)cc1 | 8.31% (inactive)
28 | NC(=S)NN=Cc1ccc(OC(=O)COc2cc(Cl)c(Cl)cc2Cl)cn1 | 119% (inactive)
29 | COc1ccc(C(=O)Nc2sc(C)c(C)c2CN2CCOCC2)cc1 | 14% (inactive)
30 | O=C1NC(Cc2ccccc2)c2nc3ccc(Br)cc3c(=O)n2-c2cc3ccccc3cc21 (stereo not given) | -12% (inactive)
31 | Cc1ccc(S(=O)(=O)N2CC3C(=O)C[C@@H](c4ccccc4Cl)N(S(=O)(=O)c4ccc(C)cc4)C3CC2c2ccccc2)cc1 (stereo not given in full) | -22% (inactive)
32 | C[C@@H]1CN([C@H](C)CO)C(=O)CCCn2cc(nn2)CO[C@H]1CN(C)S(C)(=O)=O | -20.6% (inactive)
33 | O=C(CSc1ncn[nH]1)Nc1ccc(Br)cc1Br | -53.6% (active)
34 | COC(=O)COc1ccc2c(c1C)O/C(=C\c1ccco1)C2=O | -8.17% (inactive)
35 | Cc1cccc(C)c1N1CCN(S(=O)(=O)N2CCOCC2)CC1 | 0% (inactive)
36 | CN1CCN(c2nc(Nc3ccc(O)cc3)nc3ccccc23)CC1 | -96.2% (active)
37 | OC(CNCCc1ccc(Cl)cc1Cl)COc1ccccc1 (stereo not given) | -91.8% (active)
38 | Cc1nn(C)c(C)c1NS(=O)(=O)c1ccc(OC(F)(F)F)cc1 | 63% (inactive)
39 | CC(=O)Nc1ccc(NC(=O)c2ccc3c(c2)C(=O)N(c2ccccc2C)C3=O)cc1 | 0% (inactive)
40 | Cc1ccc2nc(SCc3nnc(-c4ccccc4[N+](=O)[O-])o3)c(C#N)cc2c1 | 24.6% (inactive)
41 | c1ccc(Cn2nnc3c(NCC4CC4)ncnc32)cc1 | -6.22% (inactive)
42 | CCc1nnc(NC(=O)c2cc(S(=O)(=O)N3CCN(CC)CC3)ccc2Cl)s1 | 18.8% (inactive)
43 | O=S1(=O)CC(N2CCN(CCO)CC2)CN1Cc1cn(Cc2ccc(Cl)cc2)nn1 (stereo not given) | 0% (inactive)
44 | COCCCNC(=O)CNC(=S)N(Cc1cc(OC)c(OC)c(OC)c1)C1CCCC1 | 7.84% (inactive)
45 | Clc1ccccc1Nc1nc(NCc2cccs2)nc2ccsc12 | 42.9% (inactive)
46 | CCOC(=O)CC1COCCN1C(=O)c1cc(COc2ccc(F)c(F)c2)on1 (stereo not given) | 64.4% (inactive)

Row | Structure (SMILES) | activity change
47 | COc1ccc(C(=O)C2CCCN(Cc3cccn3-c3ccccn3)C2)c(C)c1 (stereo not given) | -99.7% (active)
48 | Cc1ccc(S(=O)(=O)Nc2ccc3c(c2)C(=O)N([C@H](C)CO)C[C@@H](C)[C@@H](CN(C)C(=O)Nc2cccc4ccccc24)O3)cc1 | -20.3% (inactive)
49 | CCOC(=O)C1CCCN(C(=O)/C=C/c2ccc(OC)cc2)C1 (stereo not given) | -6.92% (inactive)
50 | N=C1C(c2nc3ccccc3[nH]2)=C(O)CN1NC(=O)c1c[nH]c2ccccc12 | 27.9% (inactive)
51 | C=CC[C@H](CC(=O)N(CCO)Cc1ccccc1)C(=O)N[C@@H](COC(=O)[C@@H](CC=C)Cc1ccc(F)cc1)Cc1ccccc1 | -67.6% (active)
52 | CC(C)Sc1nc(N)nc2c1ncn2C1OC(CO)C(O)C1O (stereo not given) | 16% (inactive)
53 | CCN(CC)CCCNC(=O)c1c(O)c2cc(F)cc3c2n(c1=O)C(C)CC3 (stereo not given) | 67.3% (inactive)
54 | CCOc1ccc(NC(=O)COc2ccc(S(=O)(=O)N3CCCC3)cc2)cc1 | 5.76% (inactive)
55 | Cc1cc(C)c(-c2c(O)c3ccccc3n(C)c2=O)c(C)c1 | 13% (inactive)
56 | COc1ccc(C2(C)ON(c3ccccc3C(F)(F)F)C2=O)cc1 (stereo not given) | -62.1% (active)
57 | O=C(NC1CCCCCC1)c1cccnc1Sc1ccc(Cl)cc1 | 1.6% (inactive)
58 | Cc1cc(C)c2c(NC(=O)C3CC3)nn(C)c2n1 | -2.02% (inactive)
59 | CNS(=O)(=O)c1cccc(C(=O)OCC(=O)N2c3ccccc3NC(=O)C2(C)C)c1 | 11.2% (inactive)
60 | Cc1ccc(S(=O)(=O)CCC(=O)Nc2nnc(CC(C)C)s2)cc1 | -3.21% (inactive)
61 | O=C(Nc1cccc(F)c1)NC1CCCCCCC1 | -92.1% (active)
62 | CN(C)CCNC(=O)/C(=C/c1cccc([N+](=O)[O-])c1)NC(=O)c1ccccc1 | -4.01% (inactive)
63 | OC(CNCC1CCCO1)Cn1c2ccc(Br)cc2c2cc(Br)ccc21 (stereo not given) | -62.5% (active)
64 | Cc1nc(N2CCC(C)CC2)c2c(C)c(C(=O)Nc3cc(F)ccc3C)sc2n1 | -93.6% (active)
65 | CCn1c(=O)c2ccccc2n(CC(=O)N2CCCc3ccccc32)c1=O | -0.244% (inactive)
66 | Cn1nc(N)c2ncc(C(Cl)(Cl)Cl)nc21 | -5.29% (inactive)
67 | COc1ccc(C(=O)NCC[N+](C)(C)C)cc1 | 22.2% (inactive)
68 | COc1ccccc1NC(=O)c1cc(Cl)nnc1Cl | -97.2% (active)
69 | COc1cc2c(cc1OC)CN(CC(=O)Nc1ccc(F)cc1)CC2 | 14% (inactive)

Row | Structure (SMILES) | activity change
70 | O=C(c1ccc(N2CCCC2=O)cc1)N1CCN(c2ccc(C(F)(F)F)cc2[N+](=O)[O-])CC1 | -8.61% (inactive)
71 | COc1cc(OC)c(C(=O)NCc2ccc3c(c2)OCO3)cc1OC | 38% (inactive)
72 | Cc1noc(C)c1COc1ccc(C(=O)NCCOc2ccccc2)cc1 | -10.6% (inactive)
73 | O=C(c1ccc(=O)[nH]c1)N(Cc1ccco1)C1(C(=O)NC2CCCCC2)CCCCC1 | -5.54% (inactive)
74 | CNc1nc(=O)n(C2CCCO2)cc1C (stereo not given) | -1.08% (inactive)
75 | CC1CCN(C(=O)c2ccc(CSc3ccc(Cl)cc3)cc2)CC1 | -51.2% (active)
76 | CCCNC(=O)C[C@@H]1CC[C@@H]2[C@H](COC[C@H](O)CN2C(=O)c2cc(Cl)cc(Cl)c2)O1 | 35% (inactive)
77 | CCCc1cc(=O)oc2c(C)c(OC(C)C(=O)NCC(O)c3ccccc3)ccc12 (stereo not given) | -14.8% (inactive)
78 | CCOC(=O)CSc1nc2ccc(C)cc2n2cnnc12 | -55.9% (active)
79 | CNS(=O)(=O)c1ccc(NC(=O)Nc2ccc3c(c2)OCO3)cc1 | -52.3% (active)
80 | CC1(C(=O)NCc2ccc3c(c2)OCO3)CCN1C(=O)Cc1cccc2ccccc12 (stereo not given) | -20.8% (inactive)
81 | CCCCNC(=O)C[C@@H]1C[C@@]2(C(=O)OCC)CCC=C2N(Cc2cccc3ccccc23)C1=O | -0.516% (inactive)
82 | CCOC(=O)Nc1sc(C(=O)N(C)C)c(C)c1C(=O)OCC | 20.1% (inactive)
83 | Cc1cc(C)cc(N(CC(=O)NC2CCCC2)C(=O)CCC(=O)Nc2cc(C)on2)c1 | 23.6% (inactive)
84 | CN1CCN(c2ccc(NC(=O)c3cc(Cl)c4c(c3)OCCO4)cc2)CC1 | -19% (inactive)
85 | COc1ccc(C(CCN(Cc2ccc(OC)c(OC)c2)C(=O)CCl)c2ccccc2)cc1 (stereo not given) | -101% (active)
86 | CCC1CCCCN1C(=S)NC(=O)c1ccco1 (stereo not given) | -6.58% (inactive)
87 | COc1ccc(C2CC(c3cccs3)=NN2C(=O)CSc2nncs2)cc1OC (stereo not given) | -14.9% (inactive)
88 | COc1ccc(S(=O)(=O)/N=C2\C=C(NS(=O)(=O)c3ccccc3)C(=O)c3ccccc32)cc1 | 36% (inactive)
89 | COc1ccc(C2N=C(N)N=C(N)N2c2ccccc2)cc1OC (stereo not given) | -16.9% (inactive)
90 | COc1ccc(CC(=O)Nc2ccccc2NC(=O)c2ccco2)cc1OC | 12.9% (inactive)
